HT1080-NT tox: kills 2HG-producing HT-1080-NT fibrosarcoma cells. AID 686970. 360,000 tested, 1.6% active. Potency, µM (top dose mostly 46.1 µM), for the others: at the highest dose activity, negative = less viability, usual class: cytotoxic. HT-1080-NT fibrosarcoma viability, CellTiter-Glo ATP luminescence, 48 h;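 note: NT is the 2HG producing partner of a matched IDH1 knockdown line; 0% = DMSO-treated cells and -100% = media-only wells without cells; nearly all actives have a fitted effect of over 55% in size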
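Luminescent CellTiter-Glo readout after 48 hours of compound exposure at 37 degrees C defined viability of HT-1080-NT cells. Activity was normalized to DMSO wells and cell-free media wells; concentration-response curves were fitted and assigned curve classes.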
TDP1 cell CPT: growth inhibition of DT40 Tdp1-/-;hTDP1 cells with camptothecin (screen for TDP1 inhibitors). chicken DT40 Tdp1-/-;hTDP1 cells + 20 nM CPT, ATP luminescence, 48 h. 420,000 tested, 12% active. AID 686979. Potency, µM (top dose mostly 46.2 µM), for inactives: top-dose activity change, negative = growth inhibition, hits mostly inhibitors; note: nearly all actives have a fitted effect of over 55% in size
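Chicken DT40 Tdp1-/- cells complemented with human TDP1, 400 cells/well, exposed to compounds plus 20 nM camptothecin for at least 48 h at 37 C; viability read as ATP content by CellTiter-Glo luminescence.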
TDP1 cell noCPT: qHTS for Inhibitors of human tyrosyl-DNA phosphodiesterase 1 (TDP1): qHTS in cells in absence of CPT; DT40 Tdp1-/- hTDP1 cells, no CPT, ATP luminescence, 48 h; Potency, µM (titrated, usually from 46.2 µM), without a hit: top-dose activity change, negative = growth inhibition, most hits filed as inhibitors; 420,000 tested, 15% active; note: nearly all actives have a fitted effect of over 55% in size
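Growth of hTDP1-complemented DT40 Tdp1-knockout cells is measured by ATP luminescence after at least 48 hr compound exposure at 37 °C, with DMSO substituting for the 20 nM CPT used in the parallel screen.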
KB-V1 MDR tox: KB-V1 MDR subline cytotoxicity. KB-V1 MDR cells viability, CellTiter-Glo, 72 h. Potency, µM (titrated, usually from 46.1 µM), usual class: cytotoxic. 400,000 tested, 3.4% active. AID 1347076; note: nearly all actives have a fitted effect of over 60% in size
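Compound-treated KB-V1 multidrug-resistant cells, 72 h, 37 degrees C; viability by CellTiter-Glo. Fitted qHTS curves give the values.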
KB-3-1 cytotox: KB-3-1 parental cell cytotoxicity; Potency, µM (series often up to 46.1 µM), actives largely listed as cytotoxic; KB-3-1 viability, CellTiter-Glo ATP luminescence, 72 h; 400,000 tested, 1.4% active; AID 1347075; note: nearly all actives have a fitted effect of over 60% in size
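Parental KB-3-1 adenocarcinoma cells in phenol-red-free DMEM with 10% FBS were pin-treated with compounds at several concentrations, incubated 72 h at 37 °C, and viability read by CellTiter-Glo luminescence; concentration-effect curves were fitted after normalization.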
HT1080 IDH1KD tx: toxicity to HT-1080 IDH1 knockdown cells (counter line) | AID 686971 | Potency, µM (highest dose often 46.1 µM), for inactives: top-dose activity, negative = toxicity, most hits filed as cytotoxic | HT-1080 IDH1 knockdown viability, ATP luminescence, 48 h | 360,000 tested, 2% active;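 note: 0% = DMSO wells and -100% = cell-free medium wells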
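Viability of IDH1-knockdown HT-1080 fibrosarcoma cells was assessed by CellTiter-Glo after 48 h at 37 °C with titrated compound; concentration-effect curves were classified by fit quality and response size.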
* = called active by the depositor; [ ] = dose if it differs, or a comment. Hits are enriched below; roughly 19% of the tested compounds scored in any of these assays. Calls come from the whole dose curve; as a rule, active = well fitted curve in the direction sought with a large enough effect; inconclusive = small, poorly fitted or top-dose-only effect, or another doubt; inactive = no such curve, though single readings can be large; an effect the other way counts as inactive or inconclusive. Unless noted, % is set by controls: 0 for no effect and ±100 for the full control effect; potency is the fitted concentration of half-maximal effect.

CCOC(=O)C1CCN(C(=O)Cn2nc(CC)n3c(cc4sccc43)c2=O)CC1 was read as TDP1 cell CPT inconclusive and TDP1 cell noCPT 18µM*.
CCOC(=O)C1=C(C)NC(=S)N(C(C)=O)C1c1ccc(Cl)cc1 (stereo not drawn) was read as HT1080-NT tox inconclusive, TDP1 cell CPT 16µM*, TDP1 cell noCPT -13%, KB-V1 MDR tox inactive, KB-3-1 cytotox inactive and HT1080 IDH1KD tx 13µM*.
For COc1ccc(CCNC(=O)c2c(O)nc3ccccn3c2=O)cc1 the results were TDP1 cell CPT inconclusive, TDP1 cell noCPT inconclusive, KB-V1 MDR tox inconclusive and KB-3-1 cytotox inactive.
For CCC1CN(C(=O)N2CCC(C(=O)NCc3ccccc3OC)CC2)c2ccccc2O1 (stereo not drawn) the results were HT1080-NT tox 0%, TDP1 cell CPT inconclusive, TDP1 cell noCPT inconclusive, KB-V1 MDR tox inactive, KB-3-1 cytotox inconclusive and HT1080 IDH1KD tx -7%.
`CSc1ncc(Cl)c(C(=O)Nc2ccc(S(=O)(=O)N3CCC(C)CC3)cc2)n1` gave TDP1 cell CPT 23µM*, TDP1 cell noCPT 23µM*, KB-V1 MDR tox inactive and KB-3-1 cytotox inconclusive.
For O=C(NCCc1ccccc1)c1cc(-c2ccco2)on1 the results were HT1080-NT tox inconclusive, TDP1 cell CPT 6.3µM*, TDP1 cell noCPT inconclusive, KB-V1 MDR tox inactive, KB-3-1 cytotox inactive and HT1080 IDH1KD tx -29%.
Screening CCOc1ccc(CNC(=O)CN2C(=O)CSc3ccc(S(=O)(=O)N4CCOCC4)cc32)cc1OC returned HT1080-NT tox 14%, TDP1 cell CPT 1%, TDP1 cell noCPT 12%, KB-V1 MDR tox inactive, KB-3-1 cytotox inactive and HT1080 IDH1KD tx 10%.
Screening COc1ccc(Cl)cc1C(=O)NNC(=O)COC(=O)CCN=C1NS(=O)(=O)c2ccccc21 returned HT1080-NT tox 4%, TDP1 cell CPT 0%, TDP1 cell noCPT -19%, KB-V1 MDR tox inconclusive, KB-3-1 cytotox inactive and HT1080 IDH1KD tx -3%.
`COc1ccc(C(CNC(=O)c2cc(S(=O)(=O)Nc3cccc(C)c3)ccc2C)N2CCOCC2)cc1` (stereo not drawn) gave HT1080-NT tox -1%, TDP1 cell CPT inconclusive, TDP1 cell noCPT inconclusive, KB-V1 MDR tox inactive, KB-3-1 cytotox inactive and HT1080 IDH1KD tx -2%.
Screening O=C(NCc1ccccc1)c1cc(-c2ccco2)on1 returned HT1080-NT tox 4%, TDP1 cell CPT -23%, TDP1 cell noCPT inconclusive, KB-V1 MDR tox inconclusive, KB-3-1 cytotox inactive and HT1080 IDH1KD tx 0%.
Screening CCN(C(C)=O)c1nc(CSc2nnc(NC(C)C)s2)cs1 returned HT1080-NT tox 12%, TDP1 cell CPT -15%, TDP1 cell noCPT inconclusive, KB-V1 MDR tox 23µM*, KB-3-1 cytotox inactive and HT1080 IDH1KD tx 7%.
For Cc1cccc(N2CCN(CC(O)COc3ccc(Cl)cc3)CC2)c1 (stereo not drawn) the results were HT1080-NT tox 2%, TDP1 cell CPT inconclusive, TDP1 cell noCPT 13µM*, KB-V1 MDR tox inactive, KB-3-1 cytotox inactive and HT1080 IDH1KD tx -1%.
Screening Cc1cc(C)cc(-n2c(SCC(=O)N3CCc4ccccc43)nc3c([nH]c4ccccc43)c2=O)c1 returned TDP1 cell CPT 4%, TDP1 cell noCPT 8%, KB-V1 MDR tox inactive and KB-3-1 cytotox inactive.
Screening COCC(=O)Nc1cc(C(=O)NC2CCc3ccccc32)c2c(c1)nc(-c1ccncc1)n2C (stereo not drawn) returned TDP1 cell CPT -3%[9.04 µM] and TDP1 cell noCPT inconclusive.
COc1ccccc1C(O)c1ncc(-c2ccccc2C)[nH]1 (stereo not drawn) was read as HT1080-NT tox inconclusive, TDP1 cell CPT -11%, TDP1 cell noCPT -17%, KB-V1 MDR tox inactive, KB-3-1 cytotox inactive and HT1080 IDH1KD tx 26%.
`CCCCCC1CCNCC1` gave TDP1 cell CPT 6.3µM*, TDP1 cell noCPT 8.9µM*, KB-V1 MDR tox inactive and KB-3-1 cytotox inactive.
Cc1cc(N2CCCC2=O)ccc1S(=O)(=O)NCCOc1ccccc1 was read as HT1080-NT tox 3%, TDP1 cell CPT 18µM*, TDP1 cell noCPT 15µM*, KB-V1 MDR tox inactive, KB-3-1 cytotox inactive and HT1080 IDH1KD tx -1%.
For COc1ccc(CCN2CN(S(=O)(=O)c3ccccc3)c3nc4ccccc4nc32)cc1OC the results were HT1080-NT tox -3%, TDP1 cell CPT 21µM*, TDP1 cell noCPT 18µM*, KB-V1 MDR tox inactive, KB-3-1 cytotox inactive and HT1080 IDH1KD tx -10%.
CC(C)(C)OC(=O)C(Cl)(C(=O)OC(C)(C)C)c1ccc2nnnn2n1 was read as HT1080-NT tox inconclusive, TDP1 cell CPT inconclusive, TDP1 cell noCPT inconclusive, KB-V1 MDR tox inactive, KB-3-1 cytotox inactive and HT1080 IDH1KD tx 18µM*.
For COCCNc1nc(NCCCN2CCCC2=O)c2sc(-c3ccccc3)cc2n1 the results were HT1080-NT tox inconclusive, TDP1 cell CPT inconclusive, TDP1 cell noCPT inconclusive, KB-V1 MDR tox inactive, KB-3-1 cytotox inactive and HT1080 IDH1KD tx inconclusive.
O=[N+]([O-])c1cc(Br)c(O)c(C=Nc2ccc(N3CCOCC3)cc2)c1 was read as HT1080-NT tox -13%, TDP1 cell CPT -19%, TDP1 cell noCPT inconclusive, KB-V1 MDR tox inactive, KB-3-1 cytotox inactive and HT1080 IDH1KD tx -15%.
CCCn1nnc(NC(=S)NC(=O)Cc2ccccc2)n1 was read as HT1080-NT tox -24%, TDP1 cell CPT inconclusive, TDP1 cell noCPT 23µM*, KB-V1 MDR tox inactive, KB-3-1 cytotox inactive and HT1080 IDH1KD tx inconclusive.
CC(C)(C)NC(=S)NNC(=O)c1ccccc1Cl was read as HT1080-NT tox 14%, TDP1 cell CPT 15µM*, TDP1 cell noCPT 10µM*, KB-V1 MDR tox inactive, KB-3-1 cytotox inactive and HT1080 IDH1KD tx 21%.
COc1ccccc1NCC(=O)NNCC(=O)Nc1ccc(F)c(Cl)c1 was read as HT1080-NT tox 0%, TDP1 cell CPT -6%, TDP1 cell noCPT -25%, KB-V1 MDR tox inactive, KB-3-1 cytotox inconclusive and HT1080 IDH1KD tx -4%.
